Data: PubChem BioAssay (NCATS)
Records with an inconclusive call do not appear. Entries that show only a call come without a potency. Active and inactive are the calls of the source. Unless noted, calls follow the shape of the dose curve; as a rule, active = well fitted inhibition curve with a large enough effect; inconclusive = small, poorly fitted or top-dose-only effect; inactive = flat fitted curve, though single readings scatter.

What was measured:
[1] = S16 Schwann cell PMP22 intronic element beta-lactamase assay (AID 624044; calls by dose curve; also: nearly all actives have a fitted effect of over 15% in size)
How it was run: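 Beta-lactamase reporter under a PMP22 intronic regulatory element in stable S16 rat Schwann cells; 24 h compound exposure. 460 nm blue signal normalized between DMSO (0%) and potassium clavulanate, with 535 nm FRET tracking viability; curves classed by r2 and response.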

7G8 = assay: qHTS profiling for inhibitors of Plasmodium falciparum proliferation (AID 504749); also: nearly all actives have a fitted effect of over 60% in size; also: potency is read from the fitted curve at half-maximal effect; details: P. falciparum in erythrocytes, SYBR Green DNA, 72 h; series mostly up to 12.8 µM
How it was run: (§1)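 In a 72 h erythrocytic culture (37 C, humidified, 5% CO2) at 2.5% hematocrit and 0.3% starting parasitemia, compounds were tested; SYBR Green I in detergent lysis buffer stained parasite DNA overnight.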

AA1029 = assay: as above; details: P. falciparum in erythrocytes, SYBR Green DNA, 72 h; series mostly up to 12.8 µM
How it was run: as §1

CP185 = assay: as above; details: P. falciparum in erythrocytes, SYBR Green DNA, 72 h; series mostly up to 12.8 µM
How it was run: as §1

CP201 = assay: as above; details: P. falciparum in erythrocytes, SYBR Green DNA, 72 h; series mostly up to 12.8 µM
How it was run: as §1

CP203 = assay: as above; details: P. falciparum in erythrocytes, SYBR Green DNA, 72 h; series mostly up to 12.8 µM
How it was run: as §1

CP286 = assay: as above; details: P. falciparum in erythrocytes, SYBR Green DNA, 72 h; series mostly up to 12.8 µM
How it was run: as §1

CP297 = assay: as above; details: P. falciparum in erythrocytes, SYBR Green DNA, 72 h; series mostly up to 12.8 µM
How it was run: as §1

CP325 = assay: as above; details: P. falciparum in erythrocytes, SYBR Green DNA, 72 h; series mostly up to 12.8 µM
How it was run: as §1

DIV14 = assay: as above; details: P. falciparum in erythrocytes, SYBR Green DNA, 72 h; series mostly up to 12.8 µM
How it was run: as §1

DIV17 = assay: as above; details: P. falciparum in erythrocytes, SYBR Green DNA, 72 h; series mostly up to 12.8 µM
How it was run: as §1

DIV30 = assay: as above; details: P. falciparum in erythrocytes, SYBR Green DNA, 72 h; series mostly up to 12.8 µM
How it was run: as §1

Dd2 = assay: as above; details: P. falciparum in erythrocytes, SYBR Green DNA, 72 h; series mostly up to 12.8 µM
How it was run: as §1

HB3 = assay: as above; details: P. falciparum in erythrocytes, SYBR Green DNA, 72 h; series mostly up to 12.8 µM
How it was run: as §1

P93_24 = assay: as above; details: P. falciparum in erythrocytes, SYBR Green DNA, 72 h; series mostly up to 12.8 µM
How it was run: as §1

PAD = assay: as above; details: P. falciparum in erythrocytes, SYBR Green DNA, 72 h; series mostly up to 12.8 µM
How it was run: as §1

TAB113 = assay: as above; details: P. falciparum in erythrocytes, SYBR Green DNA, 72 h; series mostly up to 12.8 µM
How it was run: as §1

TAB165 = assay: as above; details: P. falciparum in erythrocytes, SYBR Green DNA, 72 h; series mostly up to 12.8 µM
How it was run: as §1

W2 = assay: as above; details: P. falciparum in erythrocytes, SYBR Green DNA, 72 h; series mostly up to 12.8 µM
How it was run: as §1

ECU = assay: as above; details: P. falciparum in erythrocytes, SYBR Green DNA, 72 h; series mostly up to 12.8 µM
How it was run: as §1

Compound | Potency [1] | Potency (7G8) | Potency (AA1029) | Potency (CP185) | Potency (CP201) | Potency (CP203) | Potency (CP286) | Potency (CP297) | Potency (CP325) | Potency (DIV14) | Potency (DIV17) | Potency (DIV30) | Potency (Dd2) | Potency (HB3) | Potency (P93_24) | Potency (PAD) | Potency (TAB113) | Potency (TAB165) | Potency (W2) | Potency (ECU)
CC[C@H](CO)NCCN[C@@H](CC)CO | inactive | inactive | inactive | inactive | inactive | inactive | inactive | inactive | inactive | inactive | inactive | inactive | inactive | inactive | inactive | inactive | inactive | inactive | inactive | –
NC(=O)c1cc[n+](CC2=C(C(=O)[O-])N3C(=O)[C@@H](NC(=O)Cc4cccs4)[C@@H]3SC2)cc1 | inactive | – | inactive | inactive | inactive | – | inactive | inactive | inactive | inactive | inactive | inactive | inactive | inactive | inactive | inactive | inactive | inactive | inactive | inactive
Cc1ccc(S(=O)(=O)NC(=O)NN2C[C@H]3CCC[C@@H]3C2)cc1 | inactive | inactive | inactive | inactive | inactive | inactive | inactive | inactive | inactive | inactive | inactive | – | inactive | inactive | inactive | inactive | inactive | inactive | inactive | inactive
CC1(C)O[C@H]2C[C@@H]3[C@H]4CCC5=CC(=O)CC[C@@]5(C)[C@]4(F)[C@@H](O)C[C@@]3(C)[C@@]2(C(=O)CCl)O1 | inactive | 1.58 µM (active) | 2.82 µM (active) | – | – | – | – | – | – | 5.1 µM (active) | 6.42 µM (active) | 5.73 µM (active) | – | – | 3.55 µM (active) | – | – | 3.16 µM (active) | 4.55 µM (active) | inactive
CC(=O)OCC(=O)[C@@]1(O)[C@H](C)C[C@@H]2[C@H]3CCC4=CC(=O)C=C[C@]4(C)[C@]3(F)[C@@H](O)C[C@@]21C | – | inactive | inactive | inactive | inactive | inactive | inactive | inactive | inactive | inactive | inactive | inactive | inactive | inactive | inactive | inactive | inactive | inactive | inactive | inactive
C=CC1=C(C(=O)O)N2C(=O)[C@@H](NC(=O)/C(=N\OCC(=O)O)c3csc(N)n3)[C@@H]2SC1 | – | inactive | inactive | inactive | inactive | inactive | inactive | inactive | inactive | inactive | inactive | inactive | inactive | inactive | inactive | inactive | inactive | inactive | inactive | inactive
CCCC[C@H](CC)CN1CN(C[C@@H](CC)CCCC)CC(C)(N)C1 | – | – | inactive | inactive | inactive | inactive | – | inactive | inactive | inactive | inactive | inactive | inactive | inactive | inactive | inactive | inactive | inactive | – | inactive
C[C@H]1CC[C@]2(OC1)O[C@@H]1C[C@@H]3[C@@H]4CC[C@H]5C[C@@H](O)CC[C@]5(C)[C@@H]4CC(=O)[C@@]3(C)[C@H]1[C@@H]2C | – | inactive | inactive | inactive | inactive | inactive | inactive | inactive | inactive | inactive | inactive | inactive | inactive | inactive | inactive | inactive | inactive | inactive | inactive | inactive
COCC(=O)Nc1c(I)c(C(=O)NC[C@@H](O)CO)c(I)c(C(=O)N(C)C[C@@H](O)CO)c1I | inactive | inactive | inactive | inactive | inactive | inactive | inactive | inactive | inactive | inactive | inactive | inactive | inactive | inactive | inactive | inactive | inactive | inactive | inactive | inactive
CCC[C@@H]1O[C@@H]2C[C@@H]3[C@H]4CCC5=CC(=O)C=C[C@@]5(C)[C@H]4[C@H](O)C[C@@]3(C)[C@@]2(C(=O)CO)O1 | inactive | 4.47 µM (active) | 11.2 µM (active) | – | – | – | – | 12 µM (active) | – | 9.53 µM (active) | – | – | 12.6 µM (active) | – | 8.91 µM (active) | – | – | 11.2 µM (active) | 6.01 µM (active) | 7.08 µM (active)
CC(=O)C[C@H](c1ccc([N+](=O)[O-])cc1)c1c(O)c2ccccc2oc1=O | inactive | inactive | inactive | inactive | inactive | inactive | inactive | – | inactive | inactive | inactive | inactive | inactive | inactive | inactive | inactive | inactive | inactive | inactive | inactive
COC(=O)C1=C(C)NC(C)=C(C(=O)OC(C)C)[C@H]1c1cccc2nonc12 | inactive | 3.16 µM (active) | – | inactive | – | – | – | – | – | – | – | inactive | inactive | – | inactive | inactive | – | – | – | –
NCc1ccccc1CC(=O)N[C@@H]1C(=O)N2C(C(=O)O)=C(CSc3nnnn3CC(=O)O)CS[C@@H]12 | inactive | inactive | inactive | inactive | inactive | inactive | inactive | inactive | inactive | inactive | inactive | – | inactive | inactive | inactive | inactive | inactive | inactive | inactive | inactive
CN(C/C=C\c1ccccc1)Cc1cccc2ccccc12 | inactive | – | inactive | inactive | inactive | inactive | – | – | inactive | inactive | inactive | inactive | inactive | inactive | inactive | inactive | inactive | inactive | – | inactive
CN1CCN([C@@H](c2ccccc2)c2ccc(Cl)cc2)CC1 | inactive | 3.16 µM (active) | – | inactive | – | – | inactive | inactive | inactive | 2.28 µM (active) | – | – | – | inactive | – | – | – | – | 2.03 µM (active) | inactive
COc1cc2nc(N3CCN(C(=O)[C@@H]4COc5ccccc5O4)CC3)nc(N)c2cc1OC | inactive | 7.08 µM (active) | – | – | inactive | – | – | – | inactive | 13.5 µM (active) | 6.75 µM (active) | – | – | – | – | – | – | – | 5.36 µM (active) | –
Clc1ccc([C@H](Cn2ccnc2)OCc2csc3c(Cl)cccc23)c(Cl)c1 | – | 1.41 µM (active) | – | – | – | 5.73 µM (active) | – | 6.42 µM (active) | – | 5.1 µM (active) | 7.21 µM (active) | 5.1 µM (active) | 3.55 µM (active) | – | 2 µM (active) | 3.55 µM (active) | – | 2.24 µM (active) | 2.28 µM (active) | 3.98 µM (active)
CC(C)NC[C@H]1CCc2cc(CO)c([N+](=O)[O-])cc2N1 | – | inactive | inactive | inactive | inactive | inactive | inactive | inactive | inactive | inactive | inactive | inactive | inactive | inactive | inactive | inactive | inactive | inactive | inactive | inactive
CN(C)CCOC(=O)[C@@H](c1ccccc1)C1(O)CCCC1 | inactive | inactive | inactive | inactive | inactive | inactive | inactive | – | inactive | inactive | inactive | inactive | – | inactive | – | inactive | inactive | inactive | 8.49 µM (active) | inactive
CC(=O)O[C@]1(C(C)=O)CC[C@@H]2[C@@H]3C=C(C)C4=CC(=O)CC[C@@]4(C)[C@H]3CC[C@]21C | inactive | – | inactive | inactive | inactive | inactive | inactive | inactive | inactive | inactive | inactive | inactive | inactive | inactive | inactive | inactive | inactive | inactive | inactive | inactive
OCCN1CCN(CCC=C2c3ccccc3Sc3ccc(Cl)cc32)CC1 | inactive | 3.16 µM (active) | – | – | – | inactive | 3.55 µM (active) | inactive | – | – | – | – | 3.98 µM (active) | – | – | – | inactive | – | 0.721 µM (active) | –
CCC(=O)O[C@@]1(C(=O)SCF)[C@@H](C)C[C@H]2[C@@H]3C[C@@H](F)C4=CC(=O)C=C[C@@]4(C)[C@]3(F)[C@@H](O)C[C@]21C | inactive | 2.82 µM (active) | – | – | inactive | inactive | inactive | inactive | inactive | – | – | – | – | – | 3.55 µM (active) | – | – | 3.16 µM (active) | 3.22 µM (active) | –
C[C@H](C(=O)O)c1cccc(Oc2ccccc2)c1 | inactive | – | inactive | inactive | inactive | inactive | inactive | inactive | inactive | inactive | inactive | inactive | inactive | inactive | inactive | inactive | inactive | inactive | inactive | inactive
C=CCN1C(=CCO)[C@H]2C[C@H]3[C@@H]1CC[C@@]31c3ccccc3N3C=C4[C@@H]5N(/C=C/2[C@H]31)c1ccccc1[C@]51CC[C@H]2[C@H]1C[C@@H]4/C(=C/CO)N2CC=C | inactive | inactive | inactive | inactive | inactive | inactive | inactive | inactive | inactive | inactive | inactive | inactive | inactive | inactive | inactive | inactive | inactive | inactive | inactive | inactive
